{
  "source": "PubChem BioAssay (NCATS)",
  "note": "Inconclusive results are not listed. Calls of active or inactive are those of the source. Calls come from the whole dose curve; as a rule, active = well fitted inhibition curve with a large enough effect; inconclusive = small, poorly fitted or top-dose-only effect; inactive = flat fitted curve, though single readings scatter. % is set by controls: 0 for no effect and ±100 for the full control effect; potency is the fitted concentration of half-maximal effect.",
  "data": [
    {"molecular_target": "Ubiquitin carboxyl-terminal hydrolase 1 (Homo sapiens) (UniProt O94782)", "sequence (O94782 whole entry, looked up)": "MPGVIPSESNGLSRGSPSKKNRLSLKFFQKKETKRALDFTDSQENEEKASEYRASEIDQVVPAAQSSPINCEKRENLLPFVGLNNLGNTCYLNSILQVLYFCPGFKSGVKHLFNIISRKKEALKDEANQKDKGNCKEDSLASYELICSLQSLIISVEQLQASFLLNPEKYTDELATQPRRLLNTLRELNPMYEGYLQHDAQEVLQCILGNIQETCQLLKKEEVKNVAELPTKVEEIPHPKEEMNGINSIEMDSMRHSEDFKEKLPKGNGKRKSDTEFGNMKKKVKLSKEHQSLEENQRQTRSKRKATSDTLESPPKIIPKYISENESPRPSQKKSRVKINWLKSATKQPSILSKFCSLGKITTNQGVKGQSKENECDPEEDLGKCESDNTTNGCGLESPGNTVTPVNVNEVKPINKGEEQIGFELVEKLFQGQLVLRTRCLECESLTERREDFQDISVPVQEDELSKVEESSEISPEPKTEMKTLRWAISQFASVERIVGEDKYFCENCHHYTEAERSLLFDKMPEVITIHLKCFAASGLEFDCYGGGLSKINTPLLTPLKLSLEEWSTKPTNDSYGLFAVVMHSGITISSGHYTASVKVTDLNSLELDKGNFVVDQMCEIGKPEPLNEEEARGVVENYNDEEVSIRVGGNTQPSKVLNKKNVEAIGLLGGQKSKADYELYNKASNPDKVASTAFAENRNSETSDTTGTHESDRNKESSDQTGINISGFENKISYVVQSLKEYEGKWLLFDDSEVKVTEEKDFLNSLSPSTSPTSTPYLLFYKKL", "experiment": "Inhibitors of USP1/UAF1: Pilot qHTS (AID 504865); note: nearly all actives have a fitted effect of over 35% in size;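 for activity change, negative = inhibition: rhodamine fluorescence freed from ubiquitin-rhodamine substrate followed over time; top concentration of the series differs between compounds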", "conditions": "purified USP1/UAF1, Ub-rhodamine cleavage fluorescence; series mostly up to 114 µM; activity change, negative = inhibition: at the top concentration", "description": "Deubiquitinating enzymes (DUBs) are a class of enzymes that can cleave isopeptide bond formed between the C-terminal carboxylate of ubiquitin and a lysine side-chain amino group on the target protein. Among them, ubiquitin specific proteases (USPs) constitute the largest DUB family. Human USPs are emerging as promising targets for pharmacological intervention because of their connection to a number of human diseases, including prostate, colon and breast cancer (1, 2), pediatric acute lymphoblastic leukemia (3), and familial cylindromatosis (4). The advantage of inhibiting USPs lies in the potential specificity of therapeutic intervention that can lead to better efficacy and reduce nonspecific side effects.\nIn a collaboration between the University of Delaware and the NIH Chemical Genomics Center, a high-throughput screen assay was developed to screen for USP1/UAF1 inhibitors. This miniaturized assay has a fluorescent read-out and is used to screen the NIH Molecular Libraries Small Molecule Repository (MLSMR) in order to identify a small molecule that inhibits USP1.\nNIH Chemical Genomics Center [NCGC]\nNIH Molecular Libraries Probe Centers Network [MLPCN]\nAssay Submitter (PI): Zhihao Zhuang, University of Delaware\n1. Priolo, C., et al. (2006) The isopeptidase USP2a protects human prostate cancer from apoptosis. Cancer Res 66, 8625-8632\n2. Popov, N., et al. (2007) The ubiquitin-specific protease USP28 is required for MYC stability. Nat Cell Biol 9, 765-774\n3. De Pitta, C., et al. (2005) A leukemia-enriched cDNA microarray platform identifies new transcripts with relevance to the biology of pediatric acute lymphoblastic leukemia. Haematologica 90, 890-898\n4. Kovalenko, A., et al. (2003) The tumour suppressor CYLD negatively regulates NF-kappaB signalling by deubiquitination. Nature 424, 801-805\n3 microliters of reagents (buffer in columns 3 and 4 as negative control and 1nM USP1/UAF1 complex in columns 1, 2, and 5-48) are dispensed into Greiner black solid bottom 1536-well assay plates. Compounds are then transferred via Kalypsys pin tool equipped with 1536-pin array (10nl slotted pins, V&P Scientific, San Diego, CA). Following an incubation step of 15 min at room temperature, 1ul of Ub-Rho substrate (150nM final concentration) is added to initiate the reaction. The plates are immediately centrifuged at 1000 rpm for 15 seconds, and subsequently transferred to a ViewLux high-throughput CCD imager (PerkinElmer) wherein kinetic measurements of fluorescence are acquired using 480 nm excitation/540 nm emission filter set (6 reads every 60 seconds, see Table 1). All reagents are diluted in an assay buffer consisting of 50mM HEPES (pH 7.8), 0.5mM EDTA, 0.1 mg/ml BSA, 1mM TCEP, and 0.01% Tween-20.", "values": [
      {"smiles": "C=C1C(n2cnc3c(=O)[nH]c(N)nc32)C[C@H](O)[C@H]1CO", "note": "(stereo not given in full)", "activity change, negative = inhibition": "-7.52% (inactive)"},
      {"smiles": "OC[C@@H](O)C(O[C@@H]1O[C@@H](CO)[C@H](O)[C@H](O)[C@H]1O)[C@H](O)[C@@H](O)CO", "note": "(stereo not given in full)", "activity change, negative = inhibition": "-1.8% (inactive)"},
      {"smiles": "CC(C)(C)NC[C@H](O)CSc1nc(-c2ccc(C(N)=O)s2)cs1", "activity change, negative = inhibition": "-8.34% (inactive)"},
      {"smiles": "CO/N=C(/C(=O)N[C@@H]1C(=O)N2C(C(=O)O)=C(CSc3cnns3)CS[C@H]12)c1csc(N)n1", "activity change, negative = inhibition": "-12.8% (inactive)"},
      {"smiles": "NC(=O)NC(CCC(=O)O)C(=O)O", "note": "(stereo not given)", "activity change, negative = inhibition": "0.183% (inactive)"},
      {"smiles": "OCCN1CC(O)C(O)C(O)C1CO", "note": "(stereo not given)", "activity change, negative = inhibition": "-2.06% (inactive)"},
      {"smiles": "C=C(CC[C@@H](C)[C@H]1CCC2[C@]1(C)CC[C@]13C[C@@]14CCC(OC(=O)/C=C/c1ccc(O)c(OC)c1)C(C)(C)[C@@H]4CC[C@@]23C)C(C)C", "note": "(stereo not given in full)", "activity change, negative = inhibition": "-9.51% (inactive)"},
      {"smiles": "CNC1C(O)C(OC2C(N)CC(N)C(OC3OC(CN)=CCC3N)C2O)OCC1(C)O", "note": "(stereo not given)", "activity change, negative = inhibition": "-3.02% (inactive)"},
      {"smiles": "COc1cccc2c1C(=O)c1c(O)c3c(c(O)c1C2=O)C[C@](O)(C(C)=O)C[C@H]3O[C@@H]1C[C@H](N)[C@H](O)[C@H](C)O1", "Potency": "31.6 µM (active)"},
      {"smiles": "C[C@@H]1CCN(C(=O)[C@H](CCCNC(=N)N)NS(=O)(=O)c2cccc3c2NC[C@H](C)C3)[C@@H](C(=O)O)C1", "activity change, negative = inhibition": "3.79% (inactive)"},
      {"smiles": "C[C@]12CC[C@@H]3c4ccc(O)cc4CC[C@H]3[C@@H]1C[C@H](O)C2O", "note": "(stereo not given in full)", "activity change, negative = inhibition": "2.39% (inactive)"},
      {"smiles": "C[C@]12CCC(=O)C=C1[C@@H]1C[C@H]1[C@H]1[C@@H]3[C@@H]4C[C@H]4[C@@]4(CCC(=O)O4)[C@@]3(C)CC[C@@H]12", "activity change, negative = inhibition": "-4.35% (inactive)"},
      {"smiles": "C=CCn1c(=O)n(C2OC(CO)C(O)C2O)c2nc(N)[nH]c(=O)c21", "note": "(stereo not given)", "activity change, negative = inhibition": "-5.61% (inactive)"},
      {"smiles": "O=C1Oc2ccccc2C(=O)C1C(CC(O)c1ccc(-c2ccc(Br)cc2)cc1)c1ccccc1", "note": "(stereo not given)", "Potency": "50.1 µM (active)"},
      {"smiles": "CC(=O)OCC(=O)[C@@]1(O)CCC2C3C[C@H](C)C4=CC(=O)C=CC4(C)C3C(O)CC21C", "note": "(stereo not given in full)", "activity change, negative = inhibition": "-2.2% (inactive)"},
      {"smiles": "O=C(O)CC(O)CC(O)/C=C/c1c(C2CC2)nc2ccccc2c1-c1ccc(F)cc1", "note": "(stereo not given)", "activity change, negative = inhibition": "-8.38% (inactive)"},
      {"smiles": "CO/N=C(/C(=O)N[C@H]1C(=O)N2C(C(=O)O)=C(COC(C)=O)CSC12)c1csc(N)n1", "note": "(stereo not given in full)", "Potency": "39.8 µM (active)"},
      {"smiles": "NCCCCC(N)C(=O)O", "note": "(stereo not given)", "activity change, negative = inhibition": "-6.96% (inactive)"},
      {"smiles": "C=C[C@@]1(C)C[C@H](OC(=O)CSC(C)(C)CNC(=O)[C@@H](N)C(C)C)[C@@]2(C)C(C)CC[C@@]3(CCC(=O)[C@@H]32)[C@H](C)[C@H]1O", "note": "(stereo not given in full)", "activity change, negative = inhibition": "-6.8% (inactive)"},
      {"smiles": "COc1ccc(S(=O)(=O)N2c3ccc(Cl)cc3[C@](O)(c3ccccc3Cl)[C@@H]2C(=O)N2CCC[C@H]2C(N)=O)cc1OC", "activity change, negative = inhibition": "-12.3% (inactive)"},
      {"smiles": "C=C1[C@@H]2CC[C@H](C2)C1(C)C", "activity change, negative = inhibition": "-5.05% (inactive)"},
      {"smiles": "OCC(O)C(O)C(O)C(O)CO", "note": "(stereo not given)", "Potency": "inactive"},
      {"smiles": "CC(O)C1CCC2C3CCC4CC(O)CCC4(C)C3CCC12C", "note": "(stereo not given)", "activity change, negative = inhibition": "-4.55% (inactive)"},
      {"smiles": "CO/N=C(/C(=O)N[C@@H]1C(=O)N2C(C(=O)O)=C(CSc3nnnn3C)CS[C@H]12)c1csc(N)n1", "activity change, negative = inhibition": "-9% (inactive)"},
      {"smiles": "CCCC[C@H](CC)CN=C(N)NC(N)=NCCCCCCN=C(N)NC(N)=NC[C@@H](CC)CCCC", "Potency": "28.2 µM (active)"},
      {"smiles": "CC(O)C(N)C(=O)O", "note": "(stereo not given)", "activity change, negative = inhibition": "-7.88% (inactive)"},
      {"smiles": "CCC1OC(=O)C[C@@H](O)[C@H](C)[C@@H](OC2OC(C)CC(N(C)C)C2O)[C@@H](CC=O)C[C@@H](C)C(=O)/C=C/[C@]2(C)OC2C1C", "note": "(stereo not given in full)", "activity change, negative = inhibition": "-13.6% (inactive)"},
      {"smiles": "C[N+]12CCCC[C@@H]1CCC(=C(c1cccs1)c1cccs1)C2", "note": "(stereo not given in full)", "activity change, negative = inhibition": "-3.01% (inactive)"},
      {"smiles": "C[C@@H]1CC2C3CCC4=CC(=O)C=C[C@]4(C)[C@@]3(F)[C@@H](O)C[C@]2(C)[C@@]1(O)C(=O)COC(=O)c1cccc(S(=O)(=O)O)c1", "note": "(stereo not given in full)", "activity change, negative = inhibition": "-11.2% (inactive)"},
      {"smiles": "CCN(CC)CCOCCOC(=O)C(CC)(CC)c1ccccc1", "note": "(tested in a mixture with another compound)", "activity change, negative = inhibition": "-4.63% (inactive)"},
      {"smiles": "O=C1[C@@H]2C[C@@H]3C[C@H]1C[C@@](O)(C3)C2", "activity change, negative = inhibition": "-9.69% (inactive)"},
      {"smiles": "NC(C(=O)O)C(O)c1ccc(O)c(O)c1", "note": "(stereo not given)", "Potency": "22.4 µM (active)"},
      {"smiles": "CC(=O)NC1[C@H]([C@H](O)[C@H](O)CO)OC(C(=O)O)=C[C@H]1N=C(N)N", "note": "(stereo not given in full)", "activity change, negative = inhibition": "-2.89% (inactive)"},
      {"smiles": "Cc1ccc(/C=C2/C(=O)C3(C)CCC2C3(C)C)cc1", "note": "(stereo not given)", "activity change, negative = inhibition": "-7.78% (inactive)"},
      {"smiles": "O=C(O)c1ccccc1-c1c2ccc(=O)cc-2oc2cc(O)ccc12", "activity change, negative = inhibition": "-94.3% [at 11.4 µM] (inactive)"},
      {"smiles": "CCCCCOC(=O)Nc1nc(=O)n(C2O[C@H](C)[C@@H](O)[C@@H]2O)cc1F", "note": "(stereo not given in full)", "activity change, negative = inhibition": "3.23% (inactive)"},
      {"smiles": "CNC1CCc2cc(OC)c(OC)c(OC)c2-c2ccc(OC)c(=O)cc21", "note": "(stereo not given)", "activity change, negative = inhibition": "-8.82% (inactive)"},
      {"smiles": "CC1(C)SC2C(NC(=O)C(C(=O)O)c3ccccc3)C(=O)N2C1C(=O)O", "note": "(stereo not given)", "activity change, negative = inhibition": "-7.43% (inactive)"},
      {"smiles": "CCC(C)C(N)C(=O)O", "note": "(stereo not given)", "activity change, negative = inhibition": "-0.0641% (inactive)"},
      {"smiles": "Cc1cncc(C(=O)O)[n+]1[O-]", "activity change, negative = inhibition": "-7.35% (inactive)"}
    ]}
  ]
}
